This excerpt belongs to a sample that is enriched for hits.
RGS4 inh – blocks human RGS4-accelerated GTP hydrolysis. P49798. Transcreener GDP fluorescence polarization, RGS4-accelerated GTP hydrolysis. Potency, µM (titrated, usually from 114 µM), inactives show at the top dose activity change, negative = inhibition, actives largely listed as inhibitors. hit rate 0.039% among 390,000. AID 504845; further: potency means the concentration at half of the fitted maximal effect; on the % scale 0 is the no-effect control and ±100 the full control effect; nearly all actives have a fitted effect of over 75% in size
Target sequence (P49798 whole entry, looked up): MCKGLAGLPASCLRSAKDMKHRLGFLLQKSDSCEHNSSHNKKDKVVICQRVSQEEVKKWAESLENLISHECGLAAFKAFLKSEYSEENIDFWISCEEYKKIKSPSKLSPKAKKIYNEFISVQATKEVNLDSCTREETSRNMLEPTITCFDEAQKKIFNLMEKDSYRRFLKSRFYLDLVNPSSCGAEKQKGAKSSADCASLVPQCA
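MLSMR compounds (23 nl, pin-transferred) preincubated 10 min at room temperature with a 500nM (2x) first reagent, then RGS4 at 900nM (2x) plus Transcreener GDP mix added; fluorescence polarization (620/688 nm) read before and after 90 min at 30 °C.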
mIDH1 inhibitor – human IDH1 R132H inhibition | IDH1-R132H enzyme, NADPH consumption, diaphorase/resazurin fluorescence | O75874 | hit rate 0.093% among 390,000 | Potency, µM (titrated, usually from 76.6 µM), for the others: top-dose activity change, negative = inhibition, usual class: inhibitors; further: potency means the concentration at half of the fitted maximal effect; on the % scale 0 is the no-effect control and ±100 the full control effect; nearly all actives have a fitted effect of over 65% in size
Target sequence (O75874 whole entry R132H, stated change not applied): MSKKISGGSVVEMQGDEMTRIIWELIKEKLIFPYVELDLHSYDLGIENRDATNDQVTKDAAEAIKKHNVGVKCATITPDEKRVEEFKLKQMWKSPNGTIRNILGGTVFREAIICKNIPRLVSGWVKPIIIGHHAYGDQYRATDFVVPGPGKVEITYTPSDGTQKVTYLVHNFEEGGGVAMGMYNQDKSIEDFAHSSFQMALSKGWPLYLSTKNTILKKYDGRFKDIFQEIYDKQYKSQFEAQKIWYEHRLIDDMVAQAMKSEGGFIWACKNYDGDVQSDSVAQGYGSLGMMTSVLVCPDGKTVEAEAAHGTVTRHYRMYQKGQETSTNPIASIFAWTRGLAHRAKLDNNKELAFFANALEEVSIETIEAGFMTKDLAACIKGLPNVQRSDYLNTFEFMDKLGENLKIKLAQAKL
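IDH1-R132H (0.5 ug/mL dispensed) in pH 7.5 Tris buffer was preincubated 30 min with compound, then given a substrate mix of 0.016 mM NADPH and 2 mM alpha-KG for 80 min at room temperature; remaining NADPH was read by diaphorase/resazurin fluorescence.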
ClpP mod – qHTS Assay for Activators of ClpP | hit rate 1.9% among 340,000 | Potency, µM (doses to about 57.5 µM), for the others: top-dose activity change, negative = active | AID 651965, 2013 | purified B. subtilis ClpP, FRET peptide cleavage, 20 min; active means well fitted falling curve with a large enough effect; inconclusive means small, poorly fitted or top-dose-only effect; inactive means no such curve, though single readings can be large or run the other way; further: potency means the concentration at half of the fitted maximal effect; the source files actives as falling curves though it sought activators and does not explain the sign; nearly all actives have a fitted effect of over 65% in size
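ClpP 10 microg/mL final, pH 8 Tris/KCl buffer with BSA, glycerol, Tween-20; compound pinned in; FRET-FV substrate; RT 20 min; Ex320/Em430; ΔFRET vs ADEP 5.8 microM, DMSO, no enzyme.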
S-ASM inh – inhibitors of human secretory acid sphingomyelinase. P17405. placental ASM, HMU-PC fluorogenic substrate, 60 min. Potency, µM (titrated, usually from 57.5 µM), for inactives: at the top dose activity change, negative = inhibition, hits mostly inhibitors. hit rate 0.006% among 340,000; further: potency means the concentration at half of the fitted maximal effect
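Fluorogenic HMU-PC substrate (9 uM final) is turned over by placental ASM in 60 min at 37 C after a 10 min compound preincubation. Reaction ended by alkaline stop (pH 10), with fluorescence read at 386/447 nm.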
Mito fusion yeast – inhibitors of mitochondrial division or activators of mitochondrial fusion; Potency, µM (series often up to 46.1 µM), without a hit: top-dose growth rescue (activation), usual class: activators; S. cerevisiae fusion-defective mutant growth rescue, CellTiterGlo 48 h; hit rate 0.23% among 320,000; further: potency means the concentration at half of the fitted maximal effect; % of control where 0% means no effect; nearly all actives have a fitted effect of over 45% in size
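S. cerevisiae fusion-defective temperature-sensitive mutants (e.g. fzo1-1, mgm1-5) grown 48 h at 37C in YPEG (ethanol/glycerol non-fermentable) medium with 23 nl compound per well; growth rescue read as CellTiterGlo luminescence.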
LDHA inh – inhibitors of human lactate dehydrogenase A | P00338 | hit rate 0.15% among 480,000 | activity change, % (values are at about 110 or 230 µM) | purified LDHA, NADH/diaphorase-resazurin fluorescence; hits give low values; in the data active means activity change below about -30%; inconclusive means mostly about -25% to -30%;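 further: plate controls were DMSO wells for no effect and wells without enzyme for full effect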
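Resorufin fluorescence (ex540/em590), read at 0 and 20 min after diaphorase/resazurin addition, reports the NADH left after a 5 min room-temperature reaction of 2 nM human LDH5 with 0.06 mM NADH and 0.2 mM pyruvate.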
* hit, by the source's call; ? = inconclusive; . = not tested or not shown; ! = not confirmed by another sample; [ ] = dose if it differs, or a comment. Unless noted, the call rests on the fitted dose curve; in most records, active means well fitted curve in the direction sought with a large enough effect; inconclusive means small, poorly fitted or top-dose-only effect, or another doubt; inactive means no such curve, though single readings can be large; an effect the other way counts as inactive or inconclusive.

SMILES | RGS4 inh | mIDH1 inhibitor | ClpP mod | S-ASM inh | Mito fusion yeast | LDHA inh
Brc1c(-c2ccccc2)nc2n1Cc1ccccc1-2 | -22.3% | 4.8% | 1.0% | -6.5% | -4.8% | 4.1
CCCN(Cc1cc(=O)[nH]c2ccccc12)C(=O)C(C)C | . | . | . | . | . | 11.3
C=CCNC(=O)COc1ccc(S(=O)(=O)Nc2ccc(OCC)cc2)cc1 | -1.6% | 0.0% | 12.6µM* | 2.9% | 1.3% | 5.5
CCOC(=O)c1ccc(Oc2c(C)oc3cc(OCC)ccc3c2=O)cc1 | . | . | . | . | . | -7.8
COc1ccc([C@H]2[C@@H](C#N)[C@H](C#N)N3CCCN23)cc1 | 6.5%[56.9 µM] | 7.4% | -26.2% | 5.5% | -2.6% | 1.2
COc1cccc(N(C(=O)c2cnccn2)C(C(=O)NC2CCCCC2)c2ccc(Cl)cc2)c1 (stereo not given) | 22.2% | -5.9% | -6.4% | 4.1% | 2.3% | -1.1
CN(C)c1ccc(C(=O)/C=C/c2cccs2)cc1 | . | . | . | . | . | 4.7
Cc1cc(Cl)ccc1OCCCC(=O)N1CCOCC1 | -8.9%[11.4 µM] | 0.5% | -1.5% | -0.8% | -3.9% | -2.5
O=C(CSCc1nc2ccccc2c(=O)[nH]1)Nc1ccc(O)cc1 | . | . | . | . | . | 9.8
Nc1ccccc1SCc1ccccc1 | -36.0%[56.9 µM] | 11.4% | 0.3% | -2.2% | 1.2% | -0.1
CCOC(=O)c1c(NC(=O)c2cccs2)sc(CC)c1-c1cccs1 | 11.2% | 3.9% | 31.6µM* | 30.4% | 1.4% | -3.3
Cc1cc(C)nc(Nc2nc(C)c3cc4c(cc3n2)OCO4)n1 | 28.7% | 2.6% | 15.8µM* | 9.6% | -6.5% | -6.1
O=C(c1ccncc1)N1CCN(C(=O)c2cccc3ccccc23)CC1 | -14.7% | 7.7% | 14.1µM* | 2.2% | 0.9% | 11.9
CS(=O)(=O)c1ccc(C(=O)Nc2c(Cl)cc(NC(=O)c3ccco3)cc2Cl)cc1 | . | . | . | . | . | 7.7
O=C(c1ccc(Br)c(S(=O)(=O)N2CCCCC2)c1)N1CCCCC1 | -11.5% | 0.3% | 22.4µM* | . | 5.1% | -2.8
Cc1ccc(Cn2c(=O)c3cccnc3n(CC(=O)Nc3cccc(C(F)(F)F)c3)c2=O)cc1 | 13.1% | -10.7% | 31.6µM*! | 85.0% | -4.1% | -8.5
O=C(NCCN1CCOCC1)c1c[nH]c2ccc(S(=O)(=O)N3CCOCC3)cc2c1=O | 23.8% | -1.6% | 31.6µM* | -3.4% | -4.1% | -5.2
O=C(CN1CCOCC1)Nc1c2c(nc3ccccc13)N(Cc1ccccc1)CC2 | -117.4% | 12.7% | 22.4µM* | 197.6% | -2.2% | -21.8
O=C(C1CCN(Cc2ccccc2O)CC1)N1CCN(Cc2ccc3c(c2)OCO3)CC1 | 20.5% | 8.7% | -4.6% | 1.2% | 1.6% | -16.7
O=C(COC(=O)CCc1c[nH]c2ccccc12)Nc1ccc([N+](=O)[O-])cc1C(F)(F)F | . | . | . | . | . | -6.7
CCc1nnc(SCC(=O)N2CCc3ccccc32)n1CC | -1.0% | 15.9% | 0.0% | 5.6% | 1.9% | -3.9
COc1ccccc1-n1c(=O)[nH]c2c(C(N)=O)nc(CC(C)C)nc21 | -1.6% | -12.7% | 5.4% | 35.3% | -0.6% | 0.5
Cc1c(C(=O)O)sc2nc3n(c(=O)c12)CCCCC3 | 12.3% | 6.0% | 0.7% | 1.0% | -2.4% | -0.2
CCn1nc(C(=O)OC(C)C(=O)N2CCCc3ccccc32)c2ccccc2c1=O (stereo not given) | . | . | . | . | . | -2.6
O=C1c2cc(Br)ccc2N(Cc2ccc(Br)cc2)S(=O)(=O)C1c1cc(Cl)c(Cl)cc1[N+](=O)[O-] (stereo not given) | 1.0% | -3.9% | 0.7% | -7.3% | . | -43.3*
SMILES | RGS4 inh | mIDH1 inhibitor | ClpP mod | S-ASM inh | Mito fusion yeast | LDHA inh
CCOC(=O)C1=C(C)NC(C)=C(C(=O)OC)C1c1cccc([N+](=O)[O-])c1 (stereo not given) | 4.3% | -26.2% | 2.2% | -7.2% | -21.1% | -5.6
COCCOC(=O)C1=C(C)NC(C)=C(C(=O)OC(C)C)C1c1cccc([N+](=O)[O-])c1 (stereo not given) | 0.7%[56.9 µM] | 14.1% | 0.9% | -8.3% | 20.6µM*! | 0.6
COc1ccc(C(=O)/C=C/C(=O)N(Cc2ccc3c(c2)OCO3)C(C(=O)NC2CCCCC2)c2ccncc2)c(O)c1 (stereo not given) | 27.0% | 0.2% | 12.6µM* | 12.9% | 23.9% | -2.0
CCCCNc1c(-c2ccc(OC)c(SC(C)CC)c2)nc2cc(C)ccn12 (stereo not given) | -5.3% | 0.2% | 27.3µM*! | 91.6% | . | 2.1
Cc1ccc(NC(=O)Nc2nnc(-c3ccccc3)o2)cc1 | -2.1% | -3.9% | . | 4.6% | -4.7% | -10.6
CN(CCC#N)S(=O)(=O)c1ccc2[nH]cc(C(=O)NCCc3ccccc3)c(=O)c2c1 | 6.1% | -5.8% | 28.2µM* | 0.9% | 3.7% | -9.5
O=C(c1cccc(S(=O)(=O)N2CCCC2)c1)N1CCCC(C(F)(F)F)C1 (stereo not given) | -2.0% | 1.5% | 28.2µM* | 0.9% | 1.7% | 1.4
Cc1ccccc1-c1cc(C(=O)Nc2nncs2)c2ccccc2n1 | . | . | . | . | . | -0.3
CCOc1ccccc1-c1noc(COC(=O)Cc2n[nH]c(=O)c3ccccc23)n1 | . | . | . | . | . | -8.2
CN(C)c1ccc(/C=C/c2ccc3c4ccccc4ccc3[n+]2-c2ccccc2)cc1 | ? | 29.3µM* | -18.4% | -28.2% | -3.0% | 5.0
Cc1csc(NC(=O)c2ccco2)n1 | -4.5% | -9.6% | 22.4µM* | -0.3% | -3.8% | -8.8
CCN1CCCC(OC(=O)c2cccc(Br)c2)C1 (stereo not given) | . | . | . | . | . | -6.0
CCN(CC)S(=O)(=O)c1ccc2[nH]cc(C(=O)NCCCN3CCCCC3C)c(=O)c2c1 (stereo not given) | -20.3% | -0.9% | 22.4µM* | 1.6% | 1.0% | 5.1
O=C(Nc1ccc(C23CC4CC(CC(C4)C2)C3)cc1)c1ccc2ncsc2c1 | . | . | . | . | . | 1.4
C[C@H](NC(=O)[C@H](C)NC(=O)C1CC(=O)N(c2ccc(F)cc2)C1)C(=O)O (stereo not given in full) | . | . | . | . | . | 1.3
Cc1nc(Nc2ccc(Cl)cc2)c2nnn(Cc3ccccc3)c2n1 | ? | -4.4% | . | -3.0% | -4.4% | -13.4
Cc1ccc(S(=O)(=O)NN2C(=O)c3ccccc3NC2(C)C)cc1 | 8.4% | 0.4% | 15.8µM* | 60.1% | -1.5% | 2.4
CCN(CC)CCOC(=O)c1ccc(N/C=C(/C#N)c2nc(-c3cc4ccccc4oc3=O)cs2)cc1 | ? | -0.8% | -0.6% | -2.6% | 8.91µM* | 0.1
C(#Cc1ccccc1)Cn1nnc2ccccc21 | 11.9% | 1.6% | 28.2µM* | -3.8% | 5.9% | -6.3
O=C(CN1CCCC1)Nc1c2c(nc3ccccc13)N(Cc1ccccc1)CC2 | -14.7% | 7.6% | 14.1µM* | 207.9% | 4.0% | ?

Screens (PubChem)
